Screening results: PubChem, several laboratories
CYP2C19 act: activators of human cytochrome P450 2C19; activation factor at 5 µM; P33261; 96,000 tested, under 10 active; recombinant CYP2C19, luciferin-H EGE luminescence; stronger effect = higher value; 0 = fully inhibited enzyme, 1 = untreated enzyme;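 active means activation factor of at least 2 at 5 µM in the primary screen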;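 further: 0 = wells with 2.5 mM tranylcypromine and 1 = vehicle-only wells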
Target sequence (P33261 whole entry, looked up): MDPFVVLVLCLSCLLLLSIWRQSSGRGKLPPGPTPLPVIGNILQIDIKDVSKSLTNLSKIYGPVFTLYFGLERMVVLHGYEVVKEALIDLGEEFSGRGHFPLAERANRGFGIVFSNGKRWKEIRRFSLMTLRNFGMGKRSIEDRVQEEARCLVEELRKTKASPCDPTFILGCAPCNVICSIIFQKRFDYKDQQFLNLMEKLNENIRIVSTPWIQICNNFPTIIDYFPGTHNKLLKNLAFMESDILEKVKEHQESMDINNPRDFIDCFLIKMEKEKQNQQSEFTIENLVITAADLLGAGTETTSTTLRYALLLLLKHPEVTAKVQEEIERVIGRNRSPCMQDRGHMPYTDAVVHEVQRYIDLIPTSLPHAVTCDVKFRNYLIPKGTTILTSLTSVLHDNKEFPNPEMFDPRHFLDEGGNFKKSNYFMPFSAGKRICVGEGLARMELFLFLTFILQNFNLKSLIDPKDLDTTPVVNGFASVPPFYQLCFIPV
PostGolgi ctrl: growth of the yeast control strain, post-Golgi counter-screen; efflux-deficient yeast background strain, growth absorbance A615, 16 h; inhibition, % at 10 µM; 98,000 tested, 5% active; AID 738
PostGolgi yeast: growth inhibition of a yeast mutant, post-Golgi transport screen | post-Golgi transport phenotypic cell assay | inhibition, % at 10 µM | 98,000 tested, 0.9% active | AID 739;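 further: yeast cells grown in 1536-well plates; yeast grown about 18 h at 30C before absorbance read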
CYP2C19 inh: blocks human cytochrome P450 2C19 | inhibition, % at 5 µM | CYP2C19 Supersomes, luciferin-H EGE luminescence, 30 min | 96,000 tested, 21% active | P33261;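 active means CYP2C19 inhibition above a set limit at 5 µM in the primary screen, cut at about 50% in these data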;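 further: plate controls were negative control wells for no effect and 2.5 mM tranylcypromine positive control for full effect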
CYP2C9 activ: activators of human CYP2C9; 96,000 tested, 1.4% active; activation factor at 5 µM; recombinant CYP2C9, luciferin-H conversion, luminescence; stronger effect = higher value; factor 1 = untreated enzyme, 0 = blocked; AID 1024; P11712;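 active means activation factor of 2 or more for CYP2C9 at a 5 µM dose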;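 further: 0 = sulfaphenazole-blocked wells and 1 = vehicle-only wells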
CYP2C9 inh: human CYP2C9 inhibition. P11712. CYP2C9 Supersomes, luciferin-H conversion, luminescence. inhibition, % at 5 µM. 96,000 tested, 20% active. AID 777;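 active means blocking of liver enzyme CYP2C9 beyond about 50% at 5 µM, limit read from the data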
* = called active by the depositor; . = no result given. In the library only some 32% were active in any assay of this set; here they are far more common. Unless noted, no stated cut-off is given here; in the data, active means inhibition above about 30%; inactive means the rest.

SMILES | CYP2C19 act | PostGolgi ctrl | PostGolgi yeast | CYP2C19 inh | CYP2C9 activ | CYP2C9 inh
CC(C(=O)NCC1CCCO1)n1cccc1C(=O)c1ccccc1 (configuration not stated) | 0.9 | 15 | 7 | 11 | 0.9 | 8
CN(C)CCNC(=O)C(C(=O)c1ccc(F)cc1)n1ccccc1=O (configuration not stated) | 0.9 | 6 | 4 | 11 | 0.9 | 8
COc1ccc(CCNS(=O)(=O)c2cccc(C)c2)cc1OC | 0 | -4 | -10 | 98* | 0.1 | 89*
Cc1c(C#N)c2ccccc2n1CCOc1ccccc1F | 0.6 | 67* | 3 | 40 | 0.5 | 51*
C=CCn1c(-c2ccoc2)n[nH]c1=S | 1 | 1 | 0 | 5 | 1.1 | -10
CC(C)(Oc1ccc(Cl)cc1)C(=O)NCc1ccncc1 | 0 | -11 | 8 | 99* | 0 | 98*
Clc1ccc(-n2ncc3c(NCc4cccs4)ncnc32)cc1 | . | -13 | -2 | . | . | .
COc1ccccc1NS(=O)(=O)c1cccc(C(=O)N/N=C(\C)c2ccc(-n3ccnc3)cc2)c1 | 0 | 14 | 2 | 100* | 0 | 99*
CCCOc1ccc(C(=O)NCCCn2ccnc2)cc1 | 0.1 | 21 | -1 | 90* | 0.6 | 41
COCCOc1ccc(C(F)(F)F)cc1Nc1nc2ccccc2o1 | 0.7 | 54* | -3 | 30 | 0.6 | 38
CC(=O)Nc1ccc(-n2c(C)nc(=O)c(-c3ccccc3)c2C)cc1 | 1.1 | -10 | -4 | -7 | 1.1 | -13
CNc1nc2sc3c(c2c(=O)n1C)CC(C)(C)SC3 | 0.3 | 1 | -2 | 73* | 0.4 | 56*
Cc1ccc(NC(=O)C2C3/C=C\CCCCC32)cc1C (configuration not stated) | 0.6 | -10 | -3 | 44 | 1 | 0
Brc1ccc2ncnc(Nc3cccc4ccccc34)c2c1 | 0.2 | 25 | 1 | 80* | 0.4 | 59*
COc1ccc(C(=O)NNC(=O)Cc2ccc(-c3ccccc3)cc2)cc1OC | 1.1 | 0 | -5 | -13 | 1.2 | -24
Cc1cccc(N2C(=O)CC(Sc3nc(C)c4c(n3)CCCC4)C2=O)c1 (configuration not stated) | 0.9 | 28 | 3 | 12 | 1.2 | -23
C=C(c1ccc(O)cc1)c1ccc(O)cc1 | 0 | 9 | -14 | 96* | 0 | 98*
Clc1ccc(CSc2nnc(-c3cccnc3)n2Cc2ccco2)c(Cl)c1 | 0.2 | 22 | 13 | 75* | 0.4 | 62*
Cc1ccc2c(c1)c(C)c(C)n2CC(O)CN1CCCCC1C (configuration not stated) | 0.3 | 11 | 11 | 75* | 0.9 | 5
Cc1cccc(-n2ncc3c(NCCc4ccc(S(N)(=O)=O)cc4)ncnc32)c1 | 0.1 | 3 | 1 | 92* | 0 | 96*
COCC(C)NC(=O)c1noc2c1CCc1cc(OC)ccc1-2 (configuration not stated) | 1 | 11 | 4 | 2 | 1.4 | -36
CCOC(=O)CSc1nc2cc3c(cc2cc1C#N)OCO3 | 0.8 | 2 | 25 | 19 | 0.6 | 39
c1ccc2[nH]c(SN3CCOCC3)nc2c1 | 1.2 | 26 | 10 | -17 | 1.1 | -12
O=S(=O)(Cc1ccccc1)N1CCN(Cc2ccccc2)CC1 | 0.5 | 11 | 0 | 53* | 1.7 | -70
CC(C)CNC(=O)c1cccc(NC(=O)c2ccc(NC(=O)c3ccco3)cc2)c1 | 0.9 | -11 | 13 | 10 | 0.8 | 21
SMILES | CYP2C19 act | PostGolgi ctrl | PostGolgi yeast | CYP2C19 inh | CYP2C9 activ | CYP2C9 inh
Cc1nnc(SCC(=O)Nc2c(Cl)cccc2Cl)[nH]c1=O | 1.1 | -1 | 0 | -6 | 0.4 | 62*
Cn1c(C(=O)NCc2cccnc2)cc2sccc21 | 0.7 | -9 | -2 | 34 | 1 | -2
CCn1c(SCC(=O)c2ccc3c(c2)OCCO3)nnc1-c1ccco1 | 0 | 4 | 2 | 96* | 0.6 | 39
O=C1CSC(c2ccccc2)N1c1nnc(C23CC4CC(CC(C4)C2)C3)s1 (configuration not stated) | 0.9 | 0 | 27 | 14 | 0.9 | 14
Cc1c(O)nc(SC2CC(=O)N(c3ccccc3)C2=O)[nH]c1=O (configuration not stated) | 1.1 | 6 | 2 | -10 | 1 | -2
O=Cc1cccc(OC(=O)c2ccc(Cl)cc2Cl)c1 | 1 | -1 | 20 | -4 | 1.1 | -11
